# Results: PubChem BioAssay (NCI)
# Compounds without any hit were thinned out: in the full panel of roughly 79,000, 15% have a hit. A number with no mark means an inactive call. Activity calls are given as the source filed them. No stated cut-off is given here; in the data, active means growth inhibition above about 70%; inactive means the rest.
# Assays:
# [1] = NCI Yeast Anticancer Drug Screen. Data for the rad52 strain (AID 147);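 further: 0% = growth of vehicle-treated control cultures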; details: S. cerevisiae rad52 mutant growth inhibition, stronger effect = higher value
# Procedure, shortened: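 The repair-mutant yeast strain was incubated with compounds, then growth was read and inhibition derived relative to vehicle.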
# [2] = NCI Yeast Anticancer Drug Screen. Data for the wt1 strain (AID 149);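 further: 0% = growth of vehicle-treated wt1 cultures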; details: S. cerevisiae wt1 strain (SPY 50644) growth inhibition, stronger effect = higher value
# Procedure, shortened: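 Measured: growth of wt1 yeast under compound versus vehicle treatment, reported as inhibition.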
# [3] = NCI Yeast Anticancer Drug Screen. Data for the rad50EPP+ strain (AID 151);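 further: 0% = growth of vehicle-treated control cultures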; details: S. cerevisiae rad50 mutant strain, stronger effect = higher value
# Procedure, shortened: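 Vehicle-normalised growth inhibition; rad50EPP+ yeast strain, altered in DNA damage repair, compound-treated.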
# [4] = NCI Yeast Anticancer Drug Screen. Data for the mgt1 strain (AID 153); details: S. cerevisiae mgt1 mutant growth inhibition, stronger effect = higher value
# Procedure, shortened: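 Vehicle-normalized growth inhibition is determined in mgt1 yeast, a strain selected for a defined alteration in DNA repair or cell cycle control.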
# [5] = NCI Yeast Anticancer Drug Screen. Data for the rad50 strain (AID 155);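 further: 0% = growth of vehicle-only cultures of the same strain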; details: S. cerevisiae rad50 strain growth inhibition, stronger effect = higher value
# Procedure, shortened: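 Growth of the mutant yeast was measured after compound exposure and referenced to vehicle-treated cultures.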
# [6] = NCI Yeast Anticancer Drug Screen. Data for the mec2-1 strain (AID 157); details: S. cerevisiae mec2-1 strain, stronger effect = higher value
# Procedure, shortened: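 Mutant yeast (mec2-1) grown with compound; growth inhibition relative to vehicle control reported.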
# [7] = NCI Yeast Anticancer Drug Screen. Data for the rad14 strain (AID 159);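 further: 0% = growth of vehicle-treated control cultures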; details: S. cerevisiae rad14 strain growth inhibition, stronger effect = higher value
# Procedure, shortened: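 Here, inhibition of yeast growth was measured after compound exposure, using a strain with a genetic defect in DNA damage repair and vehicle-treated cultures as the reference.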
# [8] = NCI Yeast Anticancer Drug Screen. Data for the sgs1 mgt1 strain (AID 161);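 further: 0% = growth of cultures given vehicle only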; details: S. cerevisiae sgs1 mgt1 strain, stronger effect = higher value
# Procedure, shortened: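 This yeast growth screen uses a strain with defined DNA-repair lesions; compound-treated growth is compared with vehicle-treated growth.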
# [9] = NCI Yeast Anticancer Drug Screen. Data for the CLN2oe strain (AID 163);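 further: 0% = growth of vehicle-only control cultures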; details: S. cerevisiae CLN2oe strain, stronger effect = higher value
# Procedure, shortened: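 Compounds are applied to yeast harbouring a defined cell-cycle control change; reduced growth compared with vehicle-treated controls gives the value.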
# [10] = NCI Yeast Anticancer Drug Screen. Data for the cln2 rad14 strain (AID 165);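 further: 0% = growth equal to vehicle treated cultures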; details: S. cerevisiae cln2 rad14 strain, stronger effect = higher value
# Procedure, shortened: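 Readout is yeast growth inhibition versus vehicle-treated controls, using a strain with cln2 and rad14 alterations exposed to compound.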
# [11] = NCI Yeast Anticancer Drug Screen. Data for the bub3 strain (AID 167); details: S. cerevisiae bub3 mutant strain, stronger effect = higher value
# Procedure, shortened: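 Whole-cell yeast assay. The mutant strain was incubated with compounds, and growth inhibition was determined by comparison with vehicle-treated cells.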
# [12] = NCI Yeast Anticancer Drug Screen. Data for the wt2 strain (AID 169);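 further: 0% = growth of vehicle-treated yeast cultures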; details: S. cerevisiae wt2 strain growth inhibition, stronger effect = higher value
# Procedure, shortened: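 Against vehicle-treated controls, the growth of yeast exposed to each compound was compared, and the inhibition was recorded.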
# [13] = NCI Yeast Anticancer Drug Screen. Data for the mlh1 strain (AID 171);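 further: 0% = growth of vehicle-treated control cultures of the same strain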; details: S. cerevisiae mlh1 strain growth inhibition, stronger effect = higher value
# Procedure, shortened: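 Measured: yeast growth. Reference: vehicle-treated controls. Organism: strain with a defined alteration affecting DNA damage repair or cell cycle control, treated with compound.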
# [14] = NCI Yeast Anticancer Drug Screen. Data for the sgs1 strain (AID 173);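 further: 0% = growth of vehicle-only control cultures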; details: S. cerevisiae sgs1 mutant, stronger effect = higher value
# Procedure, shortened: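 Each compound was added to cultures of the altered yeast strain. Growth was recorded, and inhibition was derived by comparison with vehicle controls.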
# [15] = NCI Yeast Anticancer Drug Screen. Data for the mlh1 rad18 strain (AID 175); details: S. cerevisiae mlh1 rad18 strain growth inhibition, stronger effect = higher value
# Procedure, shortened: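 Genetically defined yeast (DNA repair-deficient) exposed to compounds; growth inhibition determined relative to vehicle.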
# [16] = NCI Yeast Anticancer Drug Screen. Data for the rad18 strain (AID 177); details: S. cerevisiae rad18 mutant growth inhibition, stronger effect = higher value
# Procedure, shortened: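 Vehicle-treated cultures served as the baseline for scoring compound-induced growth inhibition in DNA-repair-mutant yeast.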
# [17] = at 5.0 µM (retest, dose inferred, filed as 0.5)
# [18] = at 50.0 µM (retest, dose inferred, filed as 5.0)
compound,measurement,setting,value
CCc1c[n+]([O-])c(C)cc1[N+](=O)[O-],growth inhibition,[1]; at 1.2 µM,2%
same,growth inhibition,[1]; at 3.7 µM,7%
same,growth inhibition,[1]; at 11.0 µM,21%
same,growth inhibition,[1]; at 33.0 µM,57%
same,growth inhibition,[1]; at 100.0 µM,90% (active)
same,growth inhibition,[2]; at 1.2 µM,0%
same,growth inhibition,[2]; at 3.7 µM,-1%
same,growth inhibition,[2]; at 11.0 µM,0%
same,growth inhibition,[2]; at 33.0 µM,-1%
same,growth inhibition,[2]; at 100.0 µM,13%
same,growth inhibition,[3]; at 1.2 µM,-1%
same,growth inhibition,[3]; at 3.7 µM,6%
same,growth inhibition,[3]; at 11.0 µM,25%
same,growth inhibition,[3]; at 33.0 µM,55%
same,growth inhibition,[3]; at 100.0 µM,85% (active)
same,growth inhibition,[4]; at 1.2 µM,-2%
same,growth inhibition,[4]; at 3.7 µM,-2%
same,growth inhibition,[4]; at 11.0 µM,-2%
same,growth inhibition,[4]; at 33.0 µM,17%
same,growth inhibition,[4]; at 100.0 µM,22%
same,growth inhibition,[5]; at 1.2 µM,1%
same,growth inhibition,[5]; at 3.7 µM,6%
same,growth inhibition,[5]; [17],17%
same,growth inhibition,[5]; at 11.0 µM,18%
same,growth inhibition,[5]; at 33.0 µM,53%
same,growth inhibition,[5]; [18],94% (active)
same,growth inhibition,[5]; at 50.0 µM,73.7% (active)
same,growth inhibition,[5]; at 100.0 µM,87% (active)
same,growth inhibition,[6]; at 1.2 µM,-2%
same,growth inhibition,[6]; at 3.7 µM,1%
same,growth inhibition,[6]; [17],-6%
same,growth inhibition,[6]; at 11.0 µM,2%
same,growth inhibition,[6]; at 33.0 µM,27%
same,growth inhibition,[6]; [18],77% (active)
same,growth inhibition,[6]; at 50.0 µM,14.9%
same,growth inhibition,[6]; at 100.0 µM,92% (active)
same,growth inhibition,[7]; at 1.2 µM,5%
same,growth inhibition,[7]; at 3.7 µM,12%
same,growth inhibition,[7]; at 11.0 µM,48%
same,growth inhibition,[7]; at 33.0 µM,94% (active)
same,growth inhibition,[7]; at 100.0 µM,98% (active)
same,growth inhibition,[8]; [17],45%
same,growth inhibition,[8]; [18],95% (active)
same,growth inhibition,[8]; at 50.0 µM,87.5% (active)
same,growth inhibition,[9]; at 1.2 µM,-2%
same,growth inhibition,[9]; at 3.7 µM,-4%
same,growth inhibition,[9]; at 11.0 µM,-5%
same,growth inhibition,[9]; at 33.0 µM,-14%
same,growth inhibition,[9]; at 100.0 µM,-2%
same,growth inhibition,[10]; [17],21%
same,growth inhibition,[10]; [18],94% (active)
same,growth inhibition,[10]; at 50.0 µM,88.2% (active)
same,growth inhibition,[11]; at 1.2 µM,-4%
same,growth inhibition,[11]; at 3.7 µM,-8%
same,growth inhibition,[11]; [17],8%
same,growth inhibition,[11]; at 11.0 µM,-14%
same,growth inhibition,[11]; at 33.0 µM,-20%
same,growth inhibition,[11]; [18],52%
same,growth inhibition,[11]; at 50.0 µM,-29.3%
same,growth inhibition,[11]; at 100.0 µM,-2%
same,growth inhibition,[12]; at 1.2 µM,0%
same,growth inhibition,[12]; at 3.7 µM,0%
same,growth inhibition,[12]; at 11.0 µM,2%
same,growth inhibition,[12]; at 33.0 µM,5%
same,growth inhibition,[12]; at 100.0 µM,21%
same,growth inhibition,[13]; at 1.2 µM,-1%
same,growth inhibition,[13]; at 3.7 µM,-1%
same,growth inhibition,[13]; at 11.0 µM,3%
same,growth inhibition,[13]; at 33.0 µM,7%
same,growth inhibition,[13]; at 100.0 µM,29%
same,growth inhibition,[14]; at 1.2 µM,10%
same,growth inhibition,[14]; at 3.7 µM,31%
same,growth inhibition,[14]; at 11.0 µM,63%
same,growth inhibition,[14]; at 33.0 µM,85% (active)
same,growth inhibition,[14]; at 100.0 µM,93% (active)
same,growth inhibition,[15]; [17],58%
same,growth inhibition,[15]; [18],96% (active)
same,growth inhibition,[15]; at 50.0 µM,65.9%
same,growth inhibition,[16]; at 1.2 µM,56%
same,growth inhibition,[16]; at 3.7 µM,86% (active)
same,growth inhibition,[16]; at 11.0 µM,92% (active)
same,growth inhibition,[16]; at 33.0 µM,95% (active)
same,growth inhibition,[16]; at 100.0 µM,95% (active)
Cc1cc(C)nc(NS(=O)(=O)c2ccc(Nc3c4ccccc4nc4c(C(=O)NCCO)cccc34)cc2)n1,growth inhibition,[1]; at 1.2 µM,-2%
same,growth inhibition,[1]; at 3.7 µM,-1%
same,growth inhibition,[1]; at 11.0 µM,2%
same,growth inhibition,[1]; at 33.0 µM,21%
same,growth inhibition,[1]; at 100.0 µM,59%
same,growth inhibition,[2]; at 1.2 µM,-1%
same,growth inhibition,[2]; at 3.7 µM,-2%
same,growth inhibition,[2]; at 11.0 µM,-2%
same,growth inhibition,[2]; at 33.0 µM,-35%
same,growth inhibition,[2]; at 100.0 µM,-9%
same,growth inhibition,[3]; at 1.2 µM,-3%
same,growth inhibition,[3]; at 3.7 µM,0%
same,growth inhibition,[3]; at 11.0 µM,1%
same,growth inhibition,[3]; at 33.0 µM,3%
same,growth inhibition,[3]; at 100.0 µM,-14%
same,growth inhibition,[4]; at 1.2 µM,0%
same,growth inhibition,[4]; at 3.7 µM,-1%
same,growth inhibition,[4]; at 11.0 µM,-2%
same,growth inhibition,[4]; at 33.0 µM,-1%
same,growth inhibition,[4]; at 100.0 µM,32%
same,growth inhibition,[5]; at 1.2 µM,-1%
same,growth inhibition,[5]; at 3.7 µM,1%
same,growth inhibition,[5]; [17],-17%
same,growth inhibition,[5]; at 11.0 µM,6%
same,growth inhibition,[5]; at 33.0 µM,25%
same,growth inhibition,[5]; [18],91% (active)
same,growth inhibition,[5]; at 50.0 µM,39.2%
same,growth inhibition,[5]; at 100.0 µM,68%
same,growth inhibition,[6]; at 1.2 µM,-1%
same,growth inhibition,[6]; at 3.7 µM,-1%
same,growth inhibition,[6]; [17],-13%
same,growth inhibition,[6]; at 11.0 µM,1%
same,growth inhibition,[6]; at 33.0 µM,3%
same,growth inhibition,[6]; [18],6%
same,growth inhibition,[6]; at 50.0 µM,3.4%
same,growth inhibition,[6]; at 100.0 µM,24%
same,growth inhibition,[7]; at 1.2 µM,0%
same,growth inhibition,[7]; at 3.7 µM,1%
same,growth inhibition,[7]; at 11.0 µM,4%
same,growth inhibition,[7]; at 33.0 µM,9%
same,growth inhibition,[7]; at 100.0 µM,26%
same,growth inhibition,[8]; [17],-9%
same,growth inhibition,[8]; [18],56%
same,growth inhibition,[8]; at 50.0 µM,-10.7%
same,growth inhibition,[9]; at 1.2 µM,0%
same,growth inhibition,[9]; at 3.7 µM,-3%
same,growth inhibition,[9]; at 11.0 µM,-3%
same,growth inhibition,[9]; at 33.0 µM,-2%
same,growth inhibition,[9]; at 100.0 µM,10%
same,growth inhibition,[10]; [17],16%
same,growth inhibition,[10]; [18],6%
same,growth inhibition,[10]; at 50.0 µM,81.2% (active)
same,growth inhibition,[11]; at 1.2 µM,0%
same,growth inhibition,[11]; at 3.7 µM,0%
same,growth inhibition,[11]; [17],-17%
same,growth inhibition,[11]; at 11.0 µM,2%
same,growth inhibition,[11]; at 33.0 µM,0%
same,growth inhibition,[11]; [18],2%
same,growth inhibition,[11]; at 50.0 µM,0%
same,growth inhibition,[11]; at 100.0 µM,16%
same,growth inhibition,[12]; at 1.2 µM,-1%
same,growth inhibition,[12]; at 3.7 µM,-2%
same,growth inhibition,[12]; at 11.0 µM,-2%
same,growth inhibition,[12]; at 33.0 µM,-2%
same,growth inhibition,[12]; at 100.0 µM,27%
same,growth inhibition,[13]; at 1.2 µM,-3%
same,growth inhibition,[13]; at 3.7 µM,-2%
same,growth inhibition,[13]; at 11.0 µM,0%
same,growth inhibition,[13]; at 33.0 µM,-1%
same,growth inhibition,[13]; at 100.0 µM,30%
same,growth inhibition,[14]; at 1.2 µM,-3%
same,growth inhibition,[14]; at 3.7 µM,-1%
same,growth inhibition,[14]; at 11.0 µM,1%
same,growth inhibition,[14]; at 33.0 µM,2%
same,growth inhibition,[14]; at 100.0 µM,30%
same,growth inhibition,[15]; [17],-8%
same,growth inhibition,[15]; [18],44%
same,growth inhibition,[15]; at 50.0 µM,65.3%
same,growth inhibition,[16]; at 1.2 µM,-4%
same,growth inhibition,[16]; at 3.7 µM,-1%
same,growth inhibition,[16]; at 11.0 µM,0%
same,growth inhibition,[16]; at 33.0 µM,7%
same,growth inhibition,[16]; at 100.0 µM,30%
